In the library only some 7.9% were active in any assay of this set; here they are far more common.
HT1080-NT tox: kills 2HG-producing HT-1080-NT fibrosarcoma cells; hit rate 1.6% among 360,000; HT-1080-NT fibrosarcoma viability, CellTiter-Glo ATP luminescence, 48 h; Potency, µM (doses to about 46.1 µM), most hits filed as cytotoxic;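 note: NT is the 2HG producing partner of a matched IDH1 knockdown line; nearly all actives have a fitted effect of over 55% in size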
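HT-1080-NT fibrosarcoma cells (2HG-overproducing), 750 cells/well in RPMI with 5% FBS, dosed after 2 h and incubated 48 h at 37C. CellTiter-Glo luminescence normalized to DMSO and no-cell wells; concentration-response curves fitted and classed.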
SW480 rereplic: induces DNA re-replication in SW480 colon adenocarcinoma cells; hit rate 1.8% among 340,000; SW480 DNA re-replication, Hoechst DNA content imaging, 48 h; Potency, µM (doses to about 46.1 µM), actives largely listed as activators; AID 624297; note: nearly all actives have a fitted effect of over 55% in size
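250 cells/well; 23 nL cpd via pin tool; 48 hr, 37 C, 5% CO2; Hoechst 40 min; imager read of total nuclear intensity, ex 405/em 500-530 nm.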
HT1080 IDH1KD tx: toxicity to HT-1080 IDH1 knockdown cells (counter line); HT-1080 IDH1 knockdown viability, ATP luminescence, 48 h; Potency, µM (top dose mostly 46.1 µM), actives largely listed as cytotoxic; hit rate 2% among 360,000
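In this qHTS, HT-1080 cells depleted of IDH1 are exposed for 48 h at 37 °C to compound titrations. Toxicity is scored from CellTiter-Glo luminescence, with DMSO as full viability and medium alone as none.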
KB-V1 cytotox: kills drug-selected multidrug resistant KB-V1 cells; KB-V1 MDR cells viability, CellTiter-Glo, 72 h; Potency, µM (doses to about 46.1 µM), most hits filed as cytotoxic; hit rate 3.4% among 400,000; note: nearly all actives have a fitted effect of over 60% in size
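qHTS viability screen in drug-selected KB-V1 MDR cells: 72 h compound treatment at 37 degrees C, ATP luminescence end point.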
MCF10A rereplic: inducers of DNA re-replication in MCF 10A breast cells | MCF 10A DNA re-replication, Hoechst nuclear intensity, 48 h | Potency, µM (doses to about 46.1 µM), hits mostly activators | hit rate 2.9% among 350,000 | AID 624296; note: nearly all actives have a fitted effect of over 50% in size
KB-3-1 cytotox: KB-3-1 parental cell cytotoxicity; KB-3-1 viability, CellTiter-Glo ATP luminescence, 72 h; Potency, µM (doses to about 46.1 µM), most hits filed as cytotoxic; hit rate 1.4% among 400,000; note: nearly all actives have a fitted effect of over 60% in size
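Cytotoxicity measured as CellTiter-Glo luminescence after 72 h at 37 C. Compound titrations were pinned onto drug-naive KB-3-1 parental adenocarcinoma cells grown in DMEM with 10% FBS, and normalized data fitted to concentration-response curves.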
A number is an active result; 0 = inactive; ? = inconclusive; - = no result shown; [ ] = another dose, or the depositor's remark. Calls come from the whole dose curve; as a rule, active = well fitted curve in the direction sought with a large enough effect; inconclusive = small, poorly fitted or top-dose-only effect, or another doubt; inactive = no such curve, though single readings can be large; an effect the other way counts as inactive or inconclusive.

SMILES	HT1080-NT tox	SW480 rereplic	HT1080 IDH1KD tx	KB-V1 cytotox	MCF10A rereplic	KB-3-1 cytotox
Nc1nc2ccccc2n1/N=C/c1ccc2c(c1)OCO2	0	21µM	0	?	0	0
COc1ccc(/C=C2\CCC(C3CCCC3)C2=O)cc1Cn1nc(C)cc1C (centres undefined)	0	0	0	?	0	0
CCN(CC(=O)Nc1ccc(Br)cc1)CC(=O)Nc1cc(C)on1	0	0	0	?	0	0
Nc1c(Cl)ncnc1N/N=C/c1cccnc1	0	0	0	0	3.7µM	0
O=C1NC(Cc2ccc(O)cc2)c2nc3cc(F)ccc3c(=O)n2-c2ncccc21 (centres undefined)	0	-	0	0	-	0
CC(C)N(CCCNC(=O)c1nn(C)c2c1CS(=O)(=O)c1ccccc1-2)Cc1ccccc1	0	?	0	0	0	0
COC(=O)c1c(NC(=O)COc2ccc(Cl)cc2)sc2c1CC(C)(C)NC2(C)C	0	?	0	?	?	?
O=C(Nc1ccc(Oc2ccc(S(=O)(=O)N3CCOCC3)cn2)cc1)c1ccco1	0	0	0	18.4µM	0	0
O=C(COC(=O)c1cccs1)NCc1ccco1	0	0	0	0	0	0
C[C@@H](CN(C)C)CN1c2ccccc2Sc2ccccc21	-	0	-	-	0	-
Cc1cc(Br)c2c(c1)[C@](O)(c1cn(C)c3ccccc13)C(=O)N2C	?	-	?	?	-	0
O=C(N/N=C1\CC(c2ccccc2)Oc2ccccc21)c1ccc(O)cc1 (centres undefined)	0	0	0	0	?	0
C#Cc1ccc(CN2CCC(Oc3cc(C(=O)NC4CC4)ccc3OC)CC2)cc1	0	0	0	0	0	0
O=C(CSc1nc(C2CC2)nc2sc3c(c12)CCCC3)NCc1ccco1	0	0	0	0	16µM	0
CCOC(=O)c1sc(NC(=O)c2ccc(S(=O)(=O)N(CC)CC)cc2)nc1C	0	0	0	0	0	0
CCC/C=C/c1ccc(CN2C(CC(C)C)C(=O)N(Cc3cn(CCOCOC)nn3)CCS2(=O)=O)cc1 (centres undefined)	0	-	0	?	-	0
Clc1ccc(OCCCN2CCc3ccccc3C2)c(Br)c1	0	0	0	0	0	0
COc1ccc(C(=O)N(CCc2ccccc2)Cc2ccccc2)c(OC)n1	0	0	0	8.2µM	?	?
CN(C)c1ccc(C(C(=O)NC2CCCCC2)N(Cc2ccco2)C(=O)c2snc(C(N)=O)c2N)cc1 (centres undefined)	0	0	0	20.6µM	0	?
COc1ccc(CN2C(=O)c3cccc4cccc(c34)C2c2nc3ccccc3[nH]2)cc1 (centres undefined)	0	-	0	?	-	0
c1ccc2c(c1)OCCOCCOCCOCCOCCOc1ccccc1OCCOCCOCCO2	?	?	?	5.2µM	?	5.2µM
CN1C=C/C(=C\c2cc[n+](C)c3ccccc23)c2ccccc21	?	0	6.51µM	0	0.581µM	0
COc1ccc2c(=O)c3c(=O)n(Cc4ccco4)c(-c4ccccc4)nc3oc2c1	0	0	0	4.6µM	0	0
Cc1ccc(-c2nnn3c2nc(NCCc2ccc(S(N)(=O)=O)cc2)c2ccccc23)cc1	?	?	?	0	?	0
Nc1nonc1C(=O)NCCNS(=O)(=O)c1ccc(Br)cc1	0	0	0	0	18µM	0
SMILES	HT1080-NT tox	SW480 rereplic	HT1080 IDH1KD tx	KB-V1 cytotox	MCF10A rereplic	KB-3-1 cytotox
O=C(Nc1ccc(S(=O)(=O)N2CCOCC2)cc1)c1cc([N+](=O)[O-])ccc1Cl	?	0	?	0	0	?
O=C(CSc1nc(Nc2ccccc2)nc(N2CCOCC2)n1)Nc1ccccc1Cl	0	?	0	14.6µM	?	0
CCCCn1c(SCC(=O)N2CCCC2)nc2c1c(=O)n(C)c(=O)n2C	0	0	0	9.2µM	0	0
Nc1ccc(N(CCO)CCO)cc1	0	0	0	0	0	0
COC(=O)c1ccccc1NC(=O)C1=CC(c2ccc3c(c2)OCO3)=NS(=O)(=O)N1C	-	-	-	0	-	0
NC(=O)C1CCN(c2ncc(-c3ccc4c(c3)OCO4)s2)CC1	-	-	-	0	-	0
CCc1ccccc1Nc1cc(C(=O)NC2CCC(C)CC2)c2ccccc2n1 (centres undefined)	-	-	-	0	-	0
O=C(CN1CCN(Cc2ccc(F)cc2Cl)S1(=O)=O)Nc1ccc(F)cc1	-	-	-	0	-	0
O=C(NC(=S)N1CCOCC1)c1cn(-c2ccccc2)nc1-c1ccccc1	0	0	0	5.8µM	0	0
CN1CCN(c2ccc(CNC(=O)c3cc4ccccc4o3)cc2)CC1	0	0	0	0	23µM	0
Cc1c(Cl)cccc1-c1ccc(/C=N/n2cnnc2)o1	0	?	0	2.9µM	0	?
Cc1ccc2c(=O)cc(C(=O)NC3CCS(=O)(=O)C3)oc2c1 (centres undefined)	0	0	0	0	0	0
CCOc1ccc(N(Cc2cc3cc(OC)ccc3[nH]c2=O)S(C)(=O)=O)cc1	0	0	?	14.6µM	0	0
CCCNC(=O)C1CCC(Cn2c(=O)c3sccc3n(CC(=O)N3CCC(C)CC3)c2=O)CC1 (centres undefined)	-	-	-	0	-	0
CN1CCN(c2cc(-c3cc(O)c4ncccc4c3)ccn2)CC1	-	?	-	0	0	?
CCCCOc1ccc(NC(=O)CSc2ccc(C(=O)O)cn2)cc1	-	-	-	?	-	0
COc1ccc(COC(=O)c2sc3nc4n(c(=O)c3c2C)CCC4)cc1	0	0	?	8.2µM	0	0
CC(NC(=O)COC(=O)c1cc(NS(=O)(=O)c2ccc(Cl)c([N+](=O)[O-])c2)ccc1O)C1CC2CCC1C2 (centres undefined)	?	9.2µM	?	0	6.5µM	0
c1ccc(C2[C@H]3CN(Cc4cccnc4)[C@H](c4ccccc4)C34CC2(c2cccnc2)C4)cc1 (some centres undefined)	?	0[9.22 µM]	?	21µM	?	?
CC1=C(C(=O)OC2CCCCCCC2)C(c2cc3c(cc2Br)OCO3)CC(=O)N1 (centres undefined)	?	?	?	0	5.8µM	?
CCc1ccc(NS(=O)(=O)c2ccc(OC)c(C)c2)cc1	0	0	0	18µM	?	0
C=CCn1c(CCNC(=O)c2cccs2)nnc1SCC(=O)c1cccc([N+](=O)[O-])c1	0	?	?	0	?	0
O=C(NCc1cccc(C(F)(F)F)c1)c1ccc2c(c1)OCO2	0	?	0	0	0	0
COC(=O)c1cc2oc3ccccc3c2n1Cc1nc(-c2ccc(OC)cc2)oc1C	-	-	-	?	-	0

Assay outcomes deposited in PubChem by National Center for Advancing Translational Sciences (NCATS).
